# Compounds with a hit are over-represented: about 3.6% of the library has one in this group of screens.
# Pf apPOL block = Pf-apPOL inhibitors, biochemical, fluorescence; Plasmodium falciparum apicoplast DNA polymerase (apPOL); Recombinant Pf-apPOL, molecular beacon fluorescence, 1.5 h; inhibition, % at 10 µM; 210,000 compounds, 0.25% hits
# mHTT CaM bind = mutant huntingtin-calmodulin interaction inhibitors – biochemical, AlphaScreen, primary screen; AID 1671202, 2021; inhibition, % at 15 µM; 190,000 compounds, 3.6% hits; AlphaScreen His-mHTT/GST-CaM binding, luminescence
# Hits are given with their value; 0 = inactive; - = not tested or not shown; ! = not confirmed by another sample. Rule as the data show it: active = inhibition above about 50%; inactive = the rest.
SMILES,Pf apPOL block,mHTT CaM bind
Cn1c(NC(=O)c2ccc(Cl)cc2[N+](=O)[O-])cc(=O)n(C)c1=O,0,0
Cc1cc(Cl)ccc1NC(=O)N1CC2CC(NC(=O)c3cccs3)C1C2 (centres undefined),0,0
CN1CCN(C(=O)CSc2nc3c(c(C(F)(F)F)c2C#N)CCC3)CC1,-,62
COc1cccc(C2=NOC(C(=O)N3CCN(c4ccc(F)cc4)CC3)C2)c1 (centres undefined),0,0
CN(C)CCN(C(=O)CN1C(=O)c2ccccc2C1=O)c1nc2ccc(Cl)cc2s1,0,84
COc1ccc(/C=C2/N=C(c3ccccc3Br)OC2=O)c(OC)c1,0,0
COc1ccc(NC(=O)NC(c2ccccc2)c2ccccc2)cc1OC,0,62
CCC(=O)Nc1cccc(-c2noc(C3CCCN(C(=O)COc4cccc(C)c4)C3)n2)c1 (centres undefined),0,79.0
CCCC1(C)N=C(c2ccc(OCC)cc2)CC(c2ccccc2O)N1 (centres undefined),0,0
Cc1ccc(N=Cc2nc(-c3ccccc3)oc2O)c(C)c1,0,0
COc1cc(/C=C2\C(=O)ON=C2C)cc(Cl)c1OCc1ccc(F)cc1,0,74.0
COc1ccc(OC)c(NC(=O)N2CCCC2c2ccc(C)cc2)c1 (centres undefined),0,0
COc1ccc2nc(-c3cccc(NC(=O)COc4ccc(C(C)=O)cc4OC)c3)cn2n1,0,64
N#Cc1c(-n2cccc2/C=N/O)sc2c1CCCC2,0,0
O=C(Nc1ccc(F)cc1)C1(S(=O)(=O)c2ccc(Cl)cc2)CC1,0,0
O=C(Nc1ccc(Cl)cc1)c1cc(S(=O)(=O)NCc2ccccc2Cl)ccc1F,84,0
COc1ccc(C(CC(=O)N2CCCC2)c2c(O)cc(OC)cc2OC)cc1 (centres undefined),0,0
CN(C)c1ccc(CCCNS(=O)(=O)Cc2cccc(Cl)c2)cc1,0,0
COc1ccc(/C=C2\CC/C(=C\c3ccc(OC)c(OC)c3)C2=O)cc1OC,0,0
COc1cc(NC(=O)Nc2cccc3cccnc23)cc(OC)c1OC,0,0
Cn1ccc2c(N(Cc3ccccc3)Cc3ccccc3)cc3c(c21)C1CCC3C1 (centres undefined),0,0
Cc1ccc([C@H]2C[C@H](O)[C@@H](n3cc(C4CC4)nn3)CN2CC2CCCCC2)cc1,0,86.5
Cc1ccc(C2C3=C(CC(C)(C)CC3=O)N=C3c4ccccc4C(=O)C32)cc1 (centres undefined),0,62
CCCCC1=NN(C(=O)c2ccccc2Cl)C(O)(C(F)(F)F)C1 (centres undefined),0,0
Cc1ccc(N=CC=C2OC(C)(C)C(C)(C)O2)cc1,0,56
SMILES,Pf apPOL block,mHTT CaM bind
COc1ccc2c(c1)c(CN1CCC(C(=O)NCCN(C)Cc3ccccc3)CC1)cn2C,0,0
NC(=O)c1ccc(-c2nnc(Nc3ccc(C(=O)Nc4ccccc4)cc3)c3ccccc23)cc1,0,87.2
CCCCN1CCN(C(=O)c2ccc3ncnc(N4CCCC4)c3c2)CC1,0,0
COc1cc(C2NC(=O)NC(C)=C2C(=O)Nc2ccc(F)c(F)c2)ccc1O (centres undefined),0,0
COc1ccc(C)cc1NC(=O)C(=O)NCC(C)(O)c1ccco1 (centres undefined),0,0
COC(=O)c1cnc2nc(C)ccc2c1Nc1ccc(Br)cc1C,0,94
Cc1cc(NS(=O)(=O)c2cc(C(=O)O)ccc2F)n[nH]1,0,78
Cc1[nH]nc2c1C1(C(=O)Nc3ccc(F)cc31)C(C#N)=C(N)O2 (centres undefined),0,0
Cc1cc(/C=C2\NC(=O)NC2=O)c(C)n1-c1ccc(Cl)c(Cl)c1,0,100
COc1ccc(CNC(=O)c2nc(C)n(C3CCN(S(C)(=O)=O)CC3)c2C)cc1,0,0
COc1cccc(NC(=O)N2CCCc3ccccc32)c1,0,-
CC(C)n1c(CC2CCN(C(=O)c3cc(-c4cccs4)[nH]n3)C2)nc2cccnc21 (centres undefined),0,0
CCOc1ccc(C(=O)N2CCc3c(c(C(=O)NCc4cccc(C)c4)nn3C)C2)cc1,0,0
COc1ccc(C2=C/C(=C\c3cccs3)C(=O)O2)cc1,0,0
O=C(Nc1ccc(S(=O)(=O)Nc2ccc(I)cc2)cc1)C1CC1,0,0
Cc1ccc(C2CCCN2C(=O)Cc2ccc(F)cc2)cc1 (centres undefined),0,0
COc1ccc(CC(=O)NC2C3CC4CC(C3)CC2C4)cc1OC (centres undefined),0,0
C=CCN(CC=C)S(=O)(=O)c1ccc(C(=O)Nc2nnc(-c3ccccc3Cl)o2)cc1,0,0
CCOc1ccc(C2C(C#N)=C(C(C#N)C#N)NC(O)(C3CC3)C2[n+]2ccc(C)cc2)cc1 (centres undefined),0,0
Cc1ncc(CO)c2cc(-c3nnc(Nc4ccc(-c5ccccc5)cc4)s3)c(=O)oc12,0,0
O=C(Nc1nnc(C2CC(=O)N(c3ccc(Cl)cc3)C2)o1)c1ccc(F)cc1 (centres undefined),0,0
Cc1ccc(N2CC(NC(=O)NCCCn3ccnc3)CC2=O)cc1 (centres undefined),0,98
CC1(c2ccc(Br)cc2)NC(=O)CS1 (centres undefined),0,85.0
COc1cccc(Nc2ccc(-c3ccccc3)nn2)c1,0,-

# Assay outcomes from PubChem BioAssay.
